Targets with a hit are over-represented here; the source holds about 7,900 in all. About 0.6% of all pairs of compound and target were hits. A number with no mark means an inactive call.

Sequence of UniProt Q7Z7A3 (Q7Z7A3 whole entry, looked up): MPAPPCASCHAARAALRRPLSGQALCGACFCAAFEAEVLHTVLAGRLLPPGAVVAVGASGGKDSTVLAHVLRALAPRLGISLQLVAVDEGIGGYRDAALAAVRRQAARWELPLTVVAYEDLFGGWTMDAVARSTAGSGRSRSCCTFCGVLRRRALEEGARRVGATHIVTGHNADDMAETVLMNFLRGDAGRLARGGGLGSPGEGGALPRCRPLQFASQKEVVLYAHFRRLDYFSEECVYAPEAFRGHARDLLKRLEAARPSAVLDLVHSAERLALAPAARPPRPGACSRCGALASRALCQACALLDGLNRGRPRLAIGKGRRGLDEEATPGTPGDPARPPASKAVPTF
Sequence of UniProt O60231 (O60231 whole entry, looked up): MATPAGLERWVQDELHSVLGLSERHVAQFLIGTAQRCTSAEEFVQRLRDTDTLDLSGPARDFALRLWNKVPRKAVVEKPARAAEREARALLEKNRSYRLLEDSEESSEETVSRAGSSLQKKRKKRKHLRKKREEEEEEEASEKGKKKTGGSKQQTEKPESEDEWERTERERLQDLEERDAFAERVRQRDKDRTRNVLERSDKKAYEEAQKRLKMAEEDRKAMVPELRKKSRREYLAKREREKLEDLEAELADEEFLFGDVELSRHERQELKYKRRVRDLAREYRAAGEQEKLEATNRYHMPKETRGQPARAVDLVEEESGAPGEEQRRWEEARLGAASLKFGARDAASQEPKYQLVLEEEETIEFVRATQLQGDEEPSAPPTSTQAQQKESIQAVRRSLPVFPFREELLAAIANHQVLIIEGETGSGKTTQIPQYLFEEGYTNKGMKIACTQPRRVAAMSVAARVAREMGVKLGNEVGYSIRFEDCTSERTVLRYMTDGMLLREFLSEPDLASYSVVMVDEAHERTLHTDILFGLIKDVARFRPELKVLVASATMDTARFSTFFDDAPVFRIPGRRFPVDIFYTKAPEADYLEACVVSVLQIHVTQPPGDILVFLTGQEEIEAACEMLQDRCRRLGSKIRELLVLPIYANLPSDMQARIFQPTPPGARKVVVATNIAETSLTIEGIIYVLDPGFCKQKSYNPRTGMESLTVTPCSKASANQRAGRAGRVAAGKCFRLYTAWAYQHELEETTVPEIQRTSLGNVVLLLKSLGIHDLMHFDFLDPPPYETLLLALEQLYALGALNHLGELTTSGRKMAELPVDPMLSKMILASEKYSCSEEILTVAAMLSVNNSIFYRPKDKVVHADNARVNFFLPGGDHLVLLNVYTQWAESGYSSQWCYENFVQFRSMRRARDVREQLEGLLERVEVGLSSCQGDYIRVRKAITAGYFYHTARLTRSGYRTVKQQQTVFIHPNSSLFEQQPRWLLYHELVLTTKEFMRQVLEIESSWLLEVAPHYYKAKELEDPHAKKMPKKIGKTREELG
Sequence of UniProt Q96A65 (Q96A65 whole entry, looked up): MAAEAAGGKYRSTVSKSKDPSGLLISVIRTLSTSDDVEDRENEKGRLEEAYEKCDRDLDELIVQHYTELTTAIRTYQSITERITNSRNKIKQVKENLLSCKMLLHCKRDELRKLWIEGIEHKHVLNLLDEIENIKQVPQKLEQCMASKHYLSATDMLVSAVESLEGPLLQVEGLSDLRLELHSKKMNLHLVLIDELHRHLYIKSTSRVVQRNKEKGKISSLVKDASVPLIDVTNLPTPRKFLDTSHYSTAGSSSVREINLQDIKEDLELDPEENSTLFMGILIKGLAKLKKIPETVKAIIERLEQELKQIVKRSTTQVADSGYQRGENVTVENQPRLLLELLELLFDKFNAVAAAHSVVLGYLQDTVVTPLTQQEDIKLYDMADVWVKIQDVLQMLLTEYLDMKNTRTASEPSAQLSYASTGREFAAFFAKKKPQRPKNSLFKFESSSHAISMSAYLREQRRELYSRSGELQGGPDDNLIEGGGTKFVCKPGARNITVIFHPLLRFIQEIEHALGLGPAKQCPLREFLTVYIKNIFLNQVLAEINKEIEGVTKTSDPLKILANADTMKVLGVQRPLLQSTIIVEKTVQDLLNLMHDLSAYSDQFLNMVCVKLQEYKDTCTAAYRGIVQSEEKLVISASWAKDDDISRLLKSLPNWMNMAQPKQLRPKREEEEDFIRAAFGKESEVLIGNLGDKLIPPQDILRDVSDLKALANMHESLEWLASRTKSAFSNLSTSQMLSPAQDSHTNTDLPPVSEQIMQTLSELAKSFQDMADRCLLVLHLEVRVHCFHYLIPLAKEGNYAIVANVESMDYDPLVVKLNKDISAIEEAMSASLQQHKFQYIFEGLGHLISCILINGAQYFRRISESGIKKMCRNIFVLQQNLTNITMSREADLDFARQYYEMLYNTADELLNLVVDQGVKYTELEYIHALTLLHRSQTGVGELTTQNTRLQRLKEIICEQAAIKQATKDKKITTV
Sequence of UniProt Q5QP82 (Q5QP82 whole entry, looked up): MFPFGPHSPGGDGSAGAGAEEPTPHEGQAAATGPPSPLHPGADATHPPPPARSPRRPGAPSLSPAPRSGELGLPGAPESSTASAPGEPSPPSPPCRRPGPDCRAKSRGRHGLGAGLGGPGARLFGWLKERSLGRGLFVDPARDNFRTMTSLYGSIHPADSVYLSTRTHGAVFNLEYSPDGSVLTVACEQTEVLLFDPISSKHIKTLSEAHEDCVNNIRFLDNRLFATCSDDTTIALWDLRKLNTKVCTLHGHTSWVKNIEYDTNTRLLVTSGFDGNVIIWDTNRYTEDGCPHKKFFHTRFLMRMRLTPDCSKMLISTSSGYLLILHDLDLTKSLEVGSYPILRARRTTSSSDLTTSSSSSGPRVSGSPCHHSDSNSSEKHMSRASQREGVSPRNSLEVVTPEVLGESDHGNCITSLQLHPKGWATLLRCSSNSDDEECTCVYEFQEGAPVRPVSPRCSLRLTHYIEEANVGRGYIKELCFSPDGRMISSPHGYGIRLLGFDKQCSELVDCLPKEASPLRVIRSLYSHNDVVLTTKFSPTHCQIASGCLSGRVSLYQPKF
Sequence of UniProt P60842 (P60842 whole entry, looked up): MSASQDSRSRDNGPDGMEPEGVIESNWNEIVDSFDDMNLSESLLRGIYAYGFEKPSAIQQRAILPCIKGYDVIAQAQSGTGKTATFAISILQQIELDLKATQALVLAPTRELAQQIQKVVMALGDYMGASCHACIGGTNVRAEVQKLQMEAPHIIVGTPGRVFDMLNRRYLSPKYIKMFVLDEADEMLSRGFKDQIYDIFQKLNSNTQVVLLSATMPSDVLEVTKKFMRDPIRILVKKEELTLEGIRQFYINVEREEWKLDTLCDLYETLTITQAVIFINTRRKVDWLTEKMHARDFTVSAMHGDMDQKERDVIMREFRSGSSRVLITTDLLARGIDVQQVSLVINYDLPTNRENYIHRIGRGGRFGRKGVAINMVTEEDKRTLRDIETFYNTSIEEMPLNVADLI
Sequence of UniProt O75477 (O75477 whole entry, looked up): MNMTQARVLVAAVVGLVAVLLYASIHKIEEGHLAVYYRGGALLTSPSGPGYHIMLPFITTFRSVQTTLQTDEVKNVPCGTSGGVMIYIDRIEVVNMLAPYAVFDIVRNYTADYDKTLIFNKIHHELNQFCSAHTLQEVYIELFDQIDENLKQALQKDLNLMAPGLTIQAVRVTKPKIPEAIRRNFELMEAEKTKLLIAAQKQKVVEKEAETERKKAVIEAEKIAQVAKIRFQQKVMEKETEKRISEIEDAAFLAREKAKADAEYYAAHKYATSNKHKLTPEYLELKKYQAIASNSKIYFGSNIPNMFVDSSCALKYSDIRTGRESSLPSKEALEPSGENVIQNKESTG
Sequence of UniProt Q13011 (Q13011 whole entry, looked up): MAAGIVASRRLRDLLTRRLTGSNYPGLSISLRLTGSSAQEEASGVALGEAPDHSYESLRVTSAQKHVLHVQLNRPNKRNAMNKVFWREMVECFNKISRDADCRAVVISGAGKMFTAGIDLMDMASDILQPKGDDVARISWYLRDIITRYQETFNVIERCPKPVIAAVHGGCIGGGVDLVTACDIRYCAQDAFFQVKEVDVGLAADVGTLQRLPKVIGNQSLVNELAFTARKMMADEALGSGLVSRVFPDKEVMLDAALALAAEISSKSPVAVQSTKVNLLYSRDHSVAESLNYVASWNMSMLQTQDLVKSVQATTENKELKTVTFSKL
Sequence of UniProt Q9BPY3 (Q9BPY3 whole entry, looked up): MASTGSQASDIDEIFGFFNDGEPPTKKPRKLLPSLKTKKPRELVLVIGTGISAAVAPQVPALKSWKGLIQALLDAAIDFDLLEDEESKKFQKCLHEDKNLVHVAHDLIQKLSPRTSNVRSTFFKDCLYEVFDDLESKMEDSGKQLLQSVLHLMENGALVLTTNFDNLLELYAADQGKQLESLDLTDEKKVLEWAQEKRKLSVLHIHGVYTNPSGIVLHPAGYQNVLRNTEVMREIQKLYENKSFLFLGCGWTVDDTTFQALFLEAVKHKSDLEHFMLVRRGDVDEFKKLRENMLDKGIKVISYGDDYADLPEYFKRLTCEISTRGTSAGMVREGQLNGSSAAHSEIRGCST
Sequence of UniProt Q6UX04 (Q6UX04 whole entry, looked up): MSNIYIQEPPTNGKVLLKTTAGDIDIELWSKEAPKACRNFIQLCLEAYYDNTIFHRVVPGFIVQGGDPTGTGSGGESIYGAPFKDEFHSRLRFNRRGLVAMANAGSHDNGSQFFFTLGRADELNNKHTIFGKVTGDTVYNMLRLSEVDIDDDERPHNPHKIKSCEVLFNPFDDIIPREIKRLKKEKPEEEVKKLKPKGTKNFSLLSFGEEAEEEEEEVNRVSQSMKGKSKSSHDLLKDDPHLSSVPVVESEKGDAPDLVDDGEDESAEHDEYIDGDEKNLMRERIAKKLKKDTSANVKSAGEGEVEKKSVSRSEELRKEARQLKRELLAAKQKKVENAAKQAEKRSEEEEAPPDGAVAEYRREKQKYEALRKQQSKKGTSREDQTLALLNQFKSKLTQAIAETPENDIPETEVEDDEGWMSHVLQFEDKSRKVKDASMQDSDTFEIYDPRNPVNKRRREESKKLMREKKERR
Sequence of UniProt Q96GE9 (Q96GE9 whole entry, looked up): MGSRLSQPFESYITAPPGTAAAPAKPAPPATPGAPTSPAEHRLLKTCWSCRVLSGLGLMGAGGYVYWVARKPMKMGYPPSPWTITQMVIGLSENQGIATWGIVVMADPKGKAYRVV

Compound in the assay: CCCS(=O)(=O)Nc1ccc(F)c(C(=O)c2c[nH]c3ncc(Cl)cc23)c1F
Description: log2 fold change, soluble protein after heating vs DMSO (PISA); higher = thermal stabilisation; K562 cells, 10 uM, 30 min; active = over 0.2 and 3.5 SD of the protein, either way, in both replicates (recomputed). Put shortly: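 Soluble protein was quantified by TMTpro 16plex LC-MS/MS after channel sums were equalised. It was obtained as the supernatant after 21,000xg for 90 min from pooled aliquots of K562 cells (2×10^6 cells/mL, 10 μM compound, 30 min) heated for 3 min across 48°C-58°C and extracted in PBS with 0.5% NP-40 at 4°C. Thermal stability values are relative to control samples and come from duplicates. They are given as log2 fold changes.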
In the case of DNAJC7 (UniProt Q99615), the log2 fold change was 0.098. In the case of EXOC4 (UniProt Q96A65), the log2 fold change is 0.098. Turning to EXOC7 (UniProt Q9UPT5), the log2 fold change is 0.07. For DPP8 (UniProt Q6V1X1), the log2 fold change is -0.05. As to EIF4G1 isoform 8 (UniProt Q04637), the log2 fold change is 0.028. As to DTWD2 (UniProt Q8NBA8), the log2 fold change is 0.043. The same measure for ERLIN1 (UniProt O75477): 0.014; for DMAC1 (UniProt Q96GE9): -0.035.

For DYRK1A isoform 2 (UniProt Q13627), the log2 fold change was -0.024.

Turning to ECH1 (UniProt Q13011), the log2 fold change is -0.003.

In the case of EHBP1L1 (UniProt Q8N3D4), the log2 fold change was 0.007. The same measure for CWC27 (UniProt Q6UX04): 0.112; for EEF1G isoform 2 (UniProt P26641): 0.101. To DLD (UniProt P09622) belongs -0.01. The same measure for DTWD1 (UniProt Q8N5C7): -0.013; for CTSV (UniProt O60911): -0.006; for FAM122A (UniProt Q96E09): 0.095. Take DTNBP1 (UniProt Q96EV8): the log2 fold change was 0.017. Consider ERLIN2 (UniProt O94905), for which the log2 fold change was 0.008. The same measure for EIF3J (UniProt O75822): -0.022; for CTSB (UniProt P07858): -0.008. For the target CTU1 (UniProt Q7Z7A3), the log2 fold change was 0.034. Consider DHRS7B (UniProt Q6IAN0), for which the log2 fold change is 0.06.

On to EIF4A1 (UniProt P60842), for which the log2 fold change was 0.089. As to DNAJC24 (UniProt Q6P3W2), the log2 fold change is -0.034.

Take DCUN1D1 (UniProt Q96GG9): the log2 fold change is 0.05. As for DCAF10 (UniProt Q5QP82), the log2 fold change is 0.002. To DBR1 (UniProt Q9UK59) belongs 0.037. To EOGT (UniProt Q5NDL2) belongs -0.098; to EIF2AK1 (UniProt Q9BQI3), 0.044; to DHCR24 (UniProt Q15392), -0.012. On to DTYMK (UniProt P23919), for which the log2 fold change was -0.069. With ELOVL1 (UniProt Q9BW60), the log2 fold change is 0.116.

In the case of FAM118B (UniProt Q9BPY3), the log2 fold change is 0.003.

Regarding EED, A0A5F9ZI63, the log2 fold change is 0.025. To DHRS3 (UniProt O75911) belongs -0.04. To EIF4E2 (UniProt O60573) belongs 0.069; to DHX16 (UniProt O60231), 0.059. The same measure for ESYT1 isoform 2 (UniProt Q9BSJ8): 0.048. Consider FAM114A2 (UniProt Q9NRY5), for which the log2 fold change is 0.061.

For the origin of these results see the supplement of paper PMC10849652.
